# Compound activity (PubChem)
# KCNQ2 block: rat KCNQ2 potassium channel inhibitors, primary screen, cell-based, CHO-K1, FluxOR thallium flux, B-score | Potassium voltage-gated channel subfamily KQT member 2 (Rattus norvegicus), O88943 | 20 min; active compounds read low | B-score at 10 µM | hit rate 1.1% among 310,000 | AID 2156, 2009;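 active means fluorescence ratio B-score at most minus 3 library SDs, with starting brightness B-score within 2 library SDs, cut at about -5.5 in these data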
# Target sequence (O88943 whole entry, looked up): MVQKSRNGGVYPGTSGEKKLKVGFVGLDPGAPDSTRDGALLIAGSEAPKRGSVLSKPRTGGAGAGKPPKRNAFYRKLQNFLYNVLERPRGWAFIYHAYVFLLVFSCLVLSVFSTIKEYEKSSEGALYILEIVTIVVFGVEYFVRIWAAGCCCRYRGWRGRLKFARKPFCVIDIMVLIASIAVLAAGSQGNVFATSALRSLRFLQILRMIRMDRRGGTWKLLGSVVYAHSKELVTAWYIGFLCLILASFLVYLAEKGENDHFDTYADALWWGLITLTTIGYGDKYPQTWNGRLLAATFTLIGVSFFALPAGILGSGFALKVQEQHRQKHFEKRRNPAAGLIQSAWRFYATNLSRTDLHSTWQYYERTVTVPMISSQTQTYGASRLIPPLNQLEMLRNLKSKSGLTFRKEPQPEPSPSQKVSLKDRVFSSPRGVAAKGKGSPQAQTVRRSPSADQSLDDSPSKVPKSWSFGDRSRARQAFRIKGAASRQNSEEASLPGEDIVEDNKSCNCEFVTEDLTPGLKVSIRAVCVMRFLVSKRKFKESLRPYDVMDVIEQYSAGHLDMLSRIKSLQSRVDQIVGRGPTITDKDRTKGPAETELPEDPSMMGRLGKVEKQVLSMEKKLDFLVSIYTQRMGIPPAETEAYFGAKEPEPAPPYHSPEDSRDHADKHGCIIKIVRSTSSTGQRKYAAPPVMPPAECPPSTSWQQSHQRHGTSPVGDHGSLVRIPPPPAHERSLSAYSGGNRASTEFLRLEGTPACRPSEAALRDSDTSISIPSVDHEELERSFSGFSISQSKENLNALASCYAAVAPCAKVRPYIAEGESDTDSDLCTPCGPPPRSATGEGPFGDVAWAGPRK
# KCNQ2 pot: potentiators of rat KCNQ2 potassium channel | hit rate 0.54% among 310,000 | B-score at 10 µM | Potassium voltage-gated channel subfamily KQT member 2 (Rattus norvegicus), O88943 | CHO-K1 KCNQ2, FluxOR thallium flux fluorescence; active compounds read high;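 active means fluorescence ratio B-score at least 3 SD of library B-scores, with initial fluorescence B-score within 3 of them, cut at about 5.3 in these data; same plate scores as AID 2156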;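 further: B-score of peak minus minimum over baseline fluorescence ratio after K+ and Tl+ stimulus; positive B-score means potentiation of KCNQ2 with more thallium influx and brighter signal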
# Kir21 conf inh: mouse Kir2.1 channel blockers, retest, confirmation, cell-based, FluxOR thallium flux, duplicate. shares compounds with KCNQ2 pot. Kir2.1-expressing cells, FluxOR thallium flux fluorescence; active compounds read low. Tl flux remaining, % of negative control (active compounds read low), % at 10 µM. hit rate 41% among 2,300. AID 2032, 2009;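 active means Primary-screen hit whose thallium flux fell at least 3 control SD below untreated wells in both duplicates, with normal baseline fluorescence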;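 further: 0% = blank wells without stimulus and 100% = stimulated no-compound controls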
# HEK293 Tl flux: alters thallium flux in parental HEK293 cells, Kir2.1 counter-screen. shares compounds with KCNQ2 pot. FluxOR thallium flux fluorescence; 0% = unstimulated blank wells. FluxOR signal as % of negative control (100 = no effect), % at 10 µM. hit rate 19% among 2,300;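 active means dye signal at least 3 control SD above or below untreated wells in both duplicates, raw fluorescence within 3, either direction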;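 further: percent is based on the flux ratio of peak minus minimum fluorescence over baseline F0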
# CHO-K1 ctr: nonspecific thallium flux increase in parental CHO-K1, confirmation, counter-screen for KCNQ2 potentiator project, cell-based, FluxOR thallium flux, duplicate; shares compounds with KCNQ2 pot; parental CHO-K1 cells, FluxOR thallium flux fluorescence; zero = vehicle mean+3SD, 100% = vehicle-minus-blank window; activity increase over 3SD of controls, % at 10 µM; hit rate 43% among 1,200; AID 2282, 2010;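 active means signal rise of at least 3 SD above the untreated control mean, in both duplicate wells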;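 further: counter screen of KCNQ2 potentiator hits so any rise reflects channel-independent effects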
# KCNQ1 pot spec: human KCNQ1 channel potentiation off-target, confirmation, selectivity assay for KCNQ2 potentiator project, cell-based, CHO, FluxOR thallium flux | activation over 3SD threshold, % at 10 µM | shares compounds with KCNQ2 pot | hit rate 28% among 1,200 | AID 2283, 2010 | CHO KCNQ1 stable, FluxOR thallium flux fluorescence; beyond 3SD, as % of vehicle-control signal;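 active means fluorescence ratio rise of at least 3 SD of vehicle wells above their mean, in both replicate wells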;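 further: 0% = vehicle mean plus 3 SD and 100% = vehicle minus unstimulated blank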
# KCNQ2 pot conf: rat KCNQ2 channel potentiators, confirmation, cell-based, CHO, FluxOR thallium flux, duplicate; shares compounds with KCNQ2 pot; CHO-KCNQ2 cells, FluxOR thallium flux fluorescence; potentiation, less the hit threshold, % at 10 µM; hit rate 68% among 1,200;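 active means fluorescence ratio rising 3 SD or more over the vehicle control mean in both replicates, plus primary screen hit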;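 further: peak minus minimum thallium fluorescence divided by baseline after K/Tl stimulus; 0% = vehicle mean plus 3 SD and 100% = vehicle minus unstimulated blank difference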
# Kir21 spec: mouse Kir2.1 channel activation off-target, confirmation, selectivity assay for KCNQ2 potentiator project, cell-based, HEK293, FluxOR thallium flux. shares compounds with KCNQ2 pot. HEK293 Kir2.1, FluxOR thallium flux fluorescence. activity over 3SD threshold, % at 10 µM. hit rate 2% among 1,200;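 active means fluorescence ratio rise of at least 3 SD above the vehicle-control mean, seen in both replicates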;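 further: 0% = vehicle mean plus 3 SD and 100% = vehicle minus no-stimulus blank window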
# KCNQ2 W236L MoA: potentiators of retigabine-insensitive KCNQ2 W236L, mechanism study for KCNQ2 potentiator project, cell-based, rat KCNQ2 W236L, CHO, automated patch clamp | shares compounds with KCNQ2 pot | hit rate 10% among 940 | current increase over 3SD of negative controls (%), active compounds read high, % at 25 µM | automated patch clamp current;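 active means current increase at least 3 SD of the untreated controls above them in both duplicate recordings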
# An asterisk follows results filed as active; i = inactive; nt = not tested or not shown. Only some compounds are listed: those with a hit (about 1.6% of all), similar ones and a draw of the others.
SMILES,KCNQ2 block,KCNQ2 pot,Kir21 conf inh,HEK293 Tl flux,others
CCCCc1ccc(NC(=O)C2CCCC2)cc1,i,7*,i,i,CHO-K1 ctr=109*;KCNQ1 pot spec=-9;KCNQ2 pot conf=-2;Kir21 spec=-38;KCNQ2 W236L MoA=i
COC(=O)Cc1ccc(NC(=S)NCCC(C)C)cc1,i,nt,nt,nt,
O=C1C=CC(=O)N1CCNc1ncc(C(F)(F)F)cc1Cl,i,nt,74%*,i,
CCOc1cc(N2CCOCC2)c(OCC)cc1NC(=O)Cc1cccc2ccccc12,i,8.2*,i,i,CHO-K1 ctr=2.4*;KCNQ1 pot spec=26*;KCNQ2 pot conf=9.3*;Kir21 spec=-41;KCNQ2 W236L MoA=i
O=C1CN(C(=O)COC(=O)c2ccccc2NCc2ccco2)c2ccccc2N1,i,0.11,nt,nt,
O=C(NCc1ccc(Cl)cc1)c1ccccc1Oc1ccccc1,i,8.8*,i,i,CHO-K1 ctr=110*;KCNQ1 pot spec=-12;KCNQ2 pot conf=12*;Kir21 spec=-49;KCNQ2 W236L MoA=i
COc1ccc(C(=O)CC(=O)c2ccccc2)cc1,i,0.38,nt,nt,
CC1(CCC(=O)N2CCCC(N3CCN(c4cccc(C(F)(F)F)c4)CC3)C2)CC1 (configuration not stated),i,nt,nt,nt,
CCC(C)[C@H]1CNCCN1CCc1cccc2ccccc12 (some centres not stated),i,0.06,nt,nt,
Cc1cccc(C)c1NC(=O)C1CCCN1C(=O)NCc1ccccc1 (configuration not stated),i,0.62,nt,nt,
COc1ccc2nc(/N=C\N(C)C)sc2c1,i,nt,nt,nt,
COc1ccc(N(C)C(=O)c2onc3c2CCCC3)cc1,i,0.71,nt,nt,
Cc1ccc(NC(=O)c2cccc(S(=O)(=O)N3CCN(c4ccccc4)CC3)c2)nc1,i,nt,nt,nt,
CC1Oc2cc3oc4c(O)c(O)ccc4c(=O)c3c(O)c2C1(C)C (configuration not stated),i,5.4*,i,i,CHO-K1 ctr=-2;KCNQ1 pot spec=-12;KCNQ2 pot conf=-14;Kir21 spec=-18
CCn1c(=O)c2sccc2n(Cc2ccc(C)cc2)c1=O,i,nt,nt,nt,
O=C(c1ccc2c(c1)OCO2)N1CCC(Cc2ccccc2)CC1,i,nt,nt,nt,
O=C(Nc1ccc(-c2n[nH]c(=S)o2)cc1)c1ccccc1Cl,i,0.91,nt,nt,
O=c1[nH]cc(I)cc1I,i,7.4*,i,i,CHO-K1 ctr=133*;KCNQ1 pot spec=32*;KCNQ2 pot conf=-20;Kir21 spec=-36
CCN1/C(=C/C=C/C=C/C=C/c2sc3ccccc3[n+]2CC)Sc2ccccc21,i,nt,nt,nt,
Cc1ccc(CNCC(O)(c2ccccc2)c2ccccc2)cc1,i,nt,42%*,i,
Cc1cc(O)c(C(C)C)cc1NS(=O)(=O)c1ccccc1,i,nt,45%*,i,
COc1nnc(-c2ccc(N3CCOCC3)c(NC(=O)C3CCCCC3)c2)c2ccccc12,i,nt,nt,nt,
COCCNC(=S)NNC(=O)c1ccc(-n2cnnn2)cc1,i,nt,nt,nt,
COC(=O)c1cc(NS(=O)(=O)c2ccc(N3CCOCC3)c(N)c2)cc(C(=O)OC)c1,i,nt,nt,nt,
COc1ccc(C(=O)Nc2nc3cc4c(cc3s2)OCCO4)c(OC)c1,i,0.99,nt,nt,
SMILES,KCNQ2 block,KCNQ2 pot,Kir21 conf inh,HEK293 Tl flux,others
O=C(OCC(=O)N(C1CCCCC1)C1CCCCC1)c1ccc(O)cc1,i,0.71,nt,nt,
O=C(NCc1ccccc1)C12CC3CC(CC(Br)(C3)C1)C2,i,nt,nt,nt,
CCN(CCn1cccn1)C(=O)CC1C(=O)NCCN1CCc1ccccc1 (configuration not stated),i,nt,nt,nt,
Cc1cc(O)cc(O)c1C=NCc1ccco1,i,2.4,nt,nt,
O=C(Nc1ccc(N2CCOCC2)cc1)c1ccc(S(=O)(=O)NCc2ccco2)cc1,i,nt,nt,nt,
CC1CCCCC12NC(=O)N(CC(=O)OCC(=O)c1ccc(OC(F)F)cc1OC(F)F)C2=O (configuration not stated),i,nt,nt,nt,
CCc1nn(C)c(N)c1C,i,nt,nt,nt,
CCOC(=O)c1nnn(-c2nonc2N)c1CSc1ccc(C)cc1,i,1.1,71%*,i,
Cc1cc2cccc(C)c2nc1SCC(=O)NC1CCCCC1,i,13*,i,i,CHO-K1 ctr=-2;KCNQ1 pot spec=-7;KCNQ2 pot conf=0.3*;Kir21 spec=-27;KCNQ2 W236L MoA=i
CN1CCN(C(CNC(=O)C(=O)Nc2ccc3c(c2)OCCO3)c2ccc(F)cc2)CC1 (configuration not stated),i,nt,nt,nt,
Cc1cc(Cl)ccc1OCC(=O)NCCOc1nc(N2CCCCC2)nc(N2CCOCC2)n1,i,nt,nt,nt,
CCNC(=S)NNC(=O)CCc1nc2cc(Cl)ccc2n(Cc2ccccc2)c1=O,i,0.23,nt,nt,
O=C(O)C1CCC(N2C(=O)c3c(Cl)c(Cl)c(Cl)c(Cl)c3C2=O)CC1 (configuration not stated),i,nt,nt,nt,
OC(CNCc1ccccc1)(c1ccc(F)cc1)c1ccc(F)cc1,i,nt,38%*,i,
COc1ccc(-c2csc(NC(=S)NC(=O)c3cccs3)n2)cc1OC,i,3.2,nt,nt,
